The values below come from paper PMC10726135, “HNF4α isoforms regulate the circadian balance between carbohydrate and lipid metabolism in the liver”.

The full ranking holds about 18,000 sequences; the median of “log2 normalized intensity” is about 0.39, and the highest 2% start at about 6.6. This is one part of a sample in which the highest values are shown more often than they occur.

The target in this assay is T1, HNF4alpha2 (COS-7 nuclear extract) (Homo sapiens, UniProt P41235 1-474).
T1 sequence: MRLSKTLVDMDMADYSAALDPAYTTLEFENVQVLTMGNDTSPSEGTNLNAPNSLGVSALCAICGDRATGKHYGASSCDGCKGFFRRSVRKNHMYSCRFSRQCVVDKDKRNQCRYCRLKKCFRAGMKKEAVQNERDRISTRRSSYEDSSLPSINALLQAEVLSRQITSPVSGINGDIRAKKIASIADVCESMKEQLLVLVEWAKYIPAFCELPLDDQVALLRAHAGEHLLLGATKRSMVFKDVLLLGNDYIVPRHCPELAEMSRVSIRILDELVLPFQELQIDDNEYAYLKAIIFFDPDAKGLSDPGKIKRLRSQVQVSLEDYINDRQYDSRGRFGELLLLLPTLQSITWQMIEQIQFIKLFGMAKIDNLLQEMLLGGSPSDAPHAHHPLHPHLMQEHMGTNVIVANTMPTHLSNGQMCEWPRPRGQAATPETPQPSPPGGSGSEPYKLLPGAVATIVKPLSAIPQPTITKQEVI
The assay is described as follows: protein-binding microarray; COS-7 nuclear extract on double-stranded Agilent 4x180k PBM; binding buffer, salt, pH and temperature not given in the material; high values mean tight binding. The note with it: chain copies: 2; label: 3' end of strand 1 on the slide; dsDNA, one strand shown. A digest of the protocol:
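Double-stranded oligonucleotides of ~60 nt, representing ~44,000 test sequences in quadruplicate, made up a custom Agilent SurePrint G3 4x180k array. Nuclear extracts from COS-7 cells transiently transfected by CaPO4 with a human HNF4α isoform expression vector were applied, and bound HNF4α was imaged at 2-µm resolution on an Agilent G2565CA scanner. Binding signal refers to the background-corrected, normalized gProcessedSignal output of Agilent software.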
As to “ATAAGACACATTCCATGCTTATCAGTGTACGCCTAGGGAGATTAGAGTATCGGTCGA”, the binding signal came to 0.893 log2 normalized intensity.
Under “ACCGGCAGAGAGAAGCCACTGCGACCTTTGGCCTAGGGAGATTAGAGTATCGGTCGA” stands 4.92 log2 normalized intensity.
As for “TGTCTCCAGAAATCAACCTTTGATCGTTTGGCCTAGGGAGATTAGAGTATCGGTCGA”, the figure is 5.83 log2 normalized intensity.
Under “AACGGCCCAGGGTTAGAGGATGACCTTCCCGCCTAGGGAGATTAGAGTATCGGTCGA” stands 2.99 log2 normalized intensity; under “AGTCCCTGTCCCTTCTTGGCAAGTTAATGTGCCTAGGGAGATTAGAGTATCGGTCGA”, 1.94 log2 normalized intensity; under “CCTCCATTAACTAACCTTTGAACCAGATGGGCCTAGGGAGATTAGAGTATCGGTCGA”, 4.77 log2 normalized intensity.
For the sequence “ATTTTTCCCTTTGATATTTATCAAGATGAAGCCTAGGGAGATTAGAGTATCGGTCGA”, the binding signal is 0.736 log2 normalized intensity.
Under “CCTCCTAATCACTGCCCTTTGGTGCCTCTTGCCTAGGGAGATTAGAGTATCGGTCGA” stands 2.28 log2 normalized intensity.
With “GAGCTTTTACCTCAAATAAAGGTCAGAGTCGCCTAGGGAGATTAGAGTATCGGTCGA”, the binding signal worked out at 1.79 log2 normalized intensity.
Under “TCAGAGGAATGTCTGACCAACCTGTCCAAAGCCTAGGGAGATTAGAGTATCGGTCGA” stands 0.136 log2 normalized intensity; under “TATACCTGTACACTTACAAGTGTACAAAGGGCCTAGGGAGATTAGAGTATCGGTCGA”, 2.65 log2 normalized intensity; under “GACAGGATATTTTGAGGGCTCAAAGGTTACGCCTAGGGAGATTAGAGTATCGGTCGA”, 5.37 log2 normalized intensity.
Under “TTCCCATTCATAAAATTACGCCACAGAGTTGCCTAGGGAGATTAGAGTATCGGTCGA” stands -0.871 log2 normalized intensity.
As for “CTCACATGAGCTAGAGCTCGTGTCATCTCTGCCTAGGGAGATTAGAGTATCGGTCGA”, the figure is -0.899 log2 normalized intensity; as for “TGATAAGCAAGATGACTTTGGTCTAGACACGCCTAGGGAGATTAGAGTATCGGTCGA”, 0.829 log2 normalized intensity; as for “GACATAACACAGGTGACCTTTGCTCCGGTTGCCTAGGGAGATTAGAGTATCGGTCGA”, 7.4 log2 normalized intensity.
As for “GTCAAATCACTGAAGCGACCCCTCGAGGCAGCCTAGGGAGATTAGAGTATCGGTCGA”, the binding signal amounted to 1.42 log2 normalized intensity.
Under “GGGCAGCAAACCTACCTGAACTTTGCCCCAGCCTAGGGAGATTAGAGTATCGGTCGA” stands 7.99 log2 normalized intensity; under “GGCATTAATTCTTCTTTGAAAGTTTGGTGGGCCTAGGGAGATTAGAGTATCGGTCGA”, 2.23 log2 normalized intensity.
With “GAATCAATGCCTGATTCCAAAGTCCACTTTGCCTAGGGAGATTAGAGTATCGGTCGA”, the binding signal is 6.91 log2 normalized intensity.
Under “TTGTTTAGGTACAAAGTCCATTGGAAGCCAGCCTAGGGAGATTAGAGTATCGGTCGA” stands 5.82 log2 normalized intensity; under “GGACTTGGGACTTTCGAGTTAATGCTGGAGGCCTAGGGAGATTAGAGTATCGGTCGA”, 2.54 log2 normalized intensity.
Consider “CCTAAGCCTTATTATCTGCTTTTATGACCTGCCTAGGGAGATTAGAGTATCGGTCGA”, for which the binding signal was 3.06 log2 normalized intensity.
Under “AGAATATTAGATGATAAGGGTGAAAAGATAGCCTAGGGAGATTAGAGTATCGGTCGA” stands -0.989 log2 normalized intensity.
As for “TCTAAGACCCATCCCTCAGGGTCCATATCCGCCTAGGGAGATTAGAGTATCGGTCGA”, the binding signal was 2.84 log2 normalized intensity.
Under “GTTAAGTGAGTGGACTTTGGTCCTGGTCAGGCCTAGGGAGATTAGAGTATCGGTCGA” stands 6.52 log2 normalized intensity.
As for “CAACTGACATCTGGAAATGTTTGTAGGGACGCCTAGGGAGATTAGAGTATCGGTCGA”, the figure is 0.308 log2 normalized intensity; as for “GGTCCTAAGACTAACCTTTGACCATCCACGGCCTAGGGAGATTAGAGTATCGGTCGA”, 5.96 log2 normalized intensity; as for “AGAAGGAAAAGGCCTGACCTTTGCCCTCTGGCCTAGGGAGATTAGAGTATCGGTCGA”, 10.1 log2 normalized intensity.
Turning to “GAACATGGACTTTGAACCTCTCTTCTTTTTGCCTAGGGAGATTAGAGTATCGGTCGA”, the binding signal is 7.25 log2 normalized intensity.
As for “AATTCCCTGCAAGGACAAAGGTCATGTTTTGCCTAGGGAGATTAGAGTATCGGTCGA”, the figure is 6.26 log2 normalized intensity.
As for “GAAGGAGAGAGAGGGAGAGTGGCCTTTGGAGCCTAGGGAGATTAGAGTATCGGTCGA”, the figure is 2.89 log2 normalized intensity.
As for “TACCTTTCCTGCATTAACATCAACATGGACGCCTAGGGAGATTAGAGTATCGGTCGA”, the binding signal was found to be 2.1 log2 normalized intensity.
Under “AGAGCAGGAATTCTGATCTTTGACCTCTCCGCCTAGGGAGATTAGAGTATCGGTCGA” stands 7.34 log2 normalized intensity; under “TGGATGGGGGAGGGGACTTCGCTGGAGGTGGCCTAGGGAGATTAGAGTATCGGTCGA”, -0.382 log2 normalized intensity; under “CAGTGGGCCCAGAGCACAACCTTTGGCCGTGCCTAGGGAGATTAGAGTATCGGTCGA”, 4.45 log2 normalized intensity.
As for “TTTTTTCAAGTGTTAGCTGTTTCCAAATATGCCTAGGGAGATTAGAGTATCGGTCGA”, the figure is 1.42 log2 normalized intensity; as for “ACTTGTTCCCTGTCGCTATCTTATCTGGGCGCCTAGGGAGATTAGAGTATCGGTCGA”, 1.62 log2 normalized intensity; as for “TTCTGTTCAATGGTGCTTTTGATATTGTTGGCCTAGGGAGATTAGAGTATCGGTCGA”, 2.06 log2 normalized intensity.
Under “GTCAGAGTGCTGCATGCAAAAAGGCTGACCGCCTAGGGAGATTAGAGTATCGGTCGA” stands 1.41 log2 normalized intensity.
As to “AGCTGTGTGCTCCTGTAGAATGACCCCCTGGCCTAGGGAGATTAGAGTATCGGTCGA”, the binding signal stood at 5.17 log2 normalized intensity.
As for “TCCAAAATACGACCTTTGGACAGGGTGACGGCCTAGGGAGATTAGAGTATCGGTCGA”, the figure is 6.8 log2 normalized intensity; as for “CCGCGACAAGCGTCGCTGAGTGGAGGCCCAGCCTAGGGAGATTAGAGTATCGGTCGA”, -0.847 log2 normalized intensity; as for “CACTGTTGCCCCTTCCAAAGTCCACCTCAAGCCTAGGGAGATTAGAGTATCGGTCGA”, 4.43 log2 normalized intensity.
Under “TCCTATTCGGTGCTGACCTTTGTTCACATTGCCTAGGGAGATTAGAGTATCGGTCGA” stands 5.89 log2 normalized intensity.
As for “TGGAAGTCGCCGTGAGGTTATTTGCAGACTGCCTAGGGAGATTAGAGTATCGGTCGA”, the figure is 0.0984 log2 normalized intensity; as for “CACCCCCATGCAAGTTCCCACAGAGCCCACGCCTAGGGAGATTAGAGTATCGGTCGA”, 4.54 log2 normalized intensity.
Turning to “TGCCATTCTTCCAGTTGTGTGCACAAGAGGGCCTAGGGAGATTAGAGTATCGGTCGA”, the binding signal is 1.7 log2 normalized intensity.
